According to paper PMC7819943, “Rice protein-binding microarrays: a tool to detect cis-acting elements near promoter regions in rice”:
The full ranking holds about 68,000 sequences; the median of “fluorescence intensity (a.u.)” is about 9,100, and the highest 2% start at about 16,000. The full list was thinned out, with the highest values kept by preference.

What follows are sequences tested against OsWRKY34 (Oryza sativa, UniProt Q0JBA9 1-250) (assay: protein-binding microarray (RPBM); PBS, 2% BSA, 51.3 ng/ul salmon testes DNA, 50 uM zinc acetate, 200 nM TF, 25 C, 1 h; high values mean tight binding). Settings: protein: recombinant; tags: N-terminal polyhistidine and DsRed monomer fusion (pET32a); label: CyDye5-dUTP incorporated in the synthesized complementary strand; 3' TTTTT single-stranded linker to array surface; dsDNA, one strand shown.
Procedure, shortened: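 Using Ni–NTA, transcription factors fused N-terminally to polyhistidine and DsRed were purified after expression in E. coli BL21-CodonPlus. These were incubated at 200 nM with a blocked, double-stranded custom Agilent array for 1 h at 25 °C in a buffer containing 50 µM zinc acetate, and the array was washed. The binding signal is per-feature fluorescence intensity (arbitrary units) on an Axon 4000B scanner.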

Chain of OsWRKY34 (Q0JBA9 entry or part of it): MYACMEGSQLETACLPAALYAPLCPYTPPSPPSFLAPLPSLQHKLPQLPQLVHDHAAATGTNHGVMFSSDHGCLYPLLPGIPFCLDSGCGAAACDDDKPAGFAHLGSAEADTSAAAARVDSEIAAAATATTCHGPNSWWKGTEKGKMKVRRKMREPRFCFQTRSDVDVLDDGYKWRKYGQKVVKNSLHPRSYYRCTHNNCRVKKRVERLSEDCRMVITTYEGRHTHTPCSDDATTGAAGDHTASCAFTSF

Sequence	binding signal
GTGGAGGGGCGGCGTTGGGCAGAGGGGCGGCACGGGTGAACGGAGTCACCTAGTGCAG	12800 fluorescence intensity (a.u.)
CAGTAATTGTCACTATCTTATTACACATTATTCTGTCCAGCGGAGTCACCTAGTGCAG	8060 fluorescence intensity (a.u.)
ATCATTTCGCACATTAACTCTCTCTCTCTCTCTCCATTTTCGGAGTCACCTAGTGCAG	15200 fluorescence intensity (a.u.)
TCCGTTCCATCGTAATCCTTCTCCGATCCGAATTTGCTTCCGGAGTCACCTAGTGCAG	9120 fluorescence intensity (a.u.)
ACCTACCACCACCTTACCCTCTCGCTGACATCCCGGCCCCCGGAGTCACCTAGTGCAG	12000 fluorescence intensity (a.u.)
CCGTTGGCTTTTTTAAACATGTTTGACCGTTTATTTTATTCGGAGTCACCTAGTGCAG	14100 fluorescence intensity (a.u.)
CATTTATCTATTTATCTATCTATATATATTATATTATATTCGGAGTCACCTAGTGCAG	8560 fluorescence intensity (a.u.)
TTTCCACCGTTTGGCGTTTGGGTAGGGTTGGGATGGGATGCGGAGTCACCTAGTGCAG	17200 fluorescence intensity (a.u.)
AATTGGGTTCGAATTTTTCTCTGGTTCGCTTGTGATTTTGCGGAGTCACCTAGTGCAG	8240 fluorescence intensity (a.u.)
CACAGCTTCTTAATTACTCCACCTTAATTAATCGATTAATCGGAGTCACCTAGTGCAG	8680 fluorescence intensity (a.u.)
CAGCAGCGGCGGCGGCGGCGGCGGCGGGGTGGTGGAACCTCGGAGTCACCTAGTGCAG	9080 fluorescence intensity (a.u.)
CCACTCACTCTGTGTTTCACTTGCTGCCTTTCAGTTGCAACGGAGTCACCTAGTGCAG	8820 fluorescence intensity (a.u.)
GATTTCTGTGTTTTTCCTGTGGTCCAATCAAACGGTCATTCGGAGTCACCTAGTGCAG	12700 fluorescence intensity (a.u.)
TGACTTTTTTAAATATGTTTGACCGTTCGTCTTATTGAAACGGAGTCACCTAGTGCAG	8190 fluorescence intensity (a.u.)
GCGGGCGGAGGAGCTCGGGCGTGGGCGGGGAGGGCGGATCCGGAGTCACCTAGTGCAG	20800 fluorescence intensity (a.u.)
GTAGGAGGGTGGTTGGTTGTAGAATGGGAAGAAATTTGAACGGAGTCACCTAGTGCAG	11100 fluorescence intensity (a.u.)
GATGCGCGCGAACGGAGACGACGGGGTAGGGTGGGGAGGGCGGAGTCACCTAGTGCAG	12300 fluorescence intensity (a.u.)
CAACACATCTCTTGCATTTTTTTTTCTTTGCATTCTCATTCGGAGTCACCTAGTGCAG	8200 fluorescence intensity (a.u.)
CCATCGCTGTCGCCAATTTATATTCTTTCTTAATCTCGACCGGAGTCACCTAGTGCAG	9220 fluorescence intensity (a.u.)
GAGAGAGGAAGAACAGTACGTGTCTAGGGGCATTTTGGTACGGAGTCACCTAGTGCAG	9700 fluorescence intensity (a.u.)
GGGGTGAACATTTCTTTCTTTCTGGTATTGTGGTTGAGGGCGGAGTCACCTAGTGCAG	19300 fluorescence intensity (a.u.)
GGGCGTGTGGTTGAGAACTTGATTGGGATGATGATGAGACCGGAGTCACCTAGTGCAG	10400 fluorescence intensity (a.u.)
AGTTGGGCAGCAGTGGGTTGTGATATACTATGTGAATTATCGGAGTCACCTAGTGCAG	9100 fluorescence intensity (a.u.)
CTCCCTGAGTCTAGTCCCGATCCCCACCGTTGACCGAAGTCGGAGTCACCTAGTGCAG	19900 fluorescence intensity (a.u.)
GGTTTCGTTCGCGAGGAGGAGAGATCTGGTTGGGGAGATGCGGAGTCACCTAGTGCAG	9660 fluorescence intensity (a.u.)
TCCTTTTCTTTTCTTTTATTTTTTTTTGTTTTTTCCCGTTCGGAGTCACCTAGTGCAG	8300 fluorescence intensity (a.u.)
ATTTTTTTTCTAGTCAAACTTTGTTAAGTTTGACCAAAATCGGAGTCACCTAGTGCAG	9790 fluorescence intensity (a.u.)

Sequence	binding signal
CTGATGGTGTTGGTGATGGTGGTGCGGGTGCGGCAGTTGACGGAGTCACCTAGTGCAG	13200 fluorescence intensity (a.u.)
ATTTGTGATGTGGATTTGGGGTGTTACTTTGATTTGGGGACGGAGTCACCTAGTGCAG	12900 fluorescence intensity (a.u.)
CTCCCTCCTTTTCTAAATGTTTGACACCATTGACTTTTTTCGGAGTCACCTAGTGCAG	8470 fluorescence intensity (a.u.)
ACTTCTTGCTGATCTTCTTGGACTGCTTTTGCACCTTCTTCGGAGTCACCTAGTGCAG	9360 fluorescence intensity (a.u.)
TTCGAGCACATCTACTTCGCGCTCCCAAACTCCGTGGTGTCGGAGTCACCTAGTGCAG	8080 fluorescence intensity (a.u.)
CTTTAATTTTAATTAGAGTTTCTTGCATCGGTTTCCAATGCGGAGTCACCTAGTGCAG	27700 fluorescence intensity (a.u.)
TGGGGTTGGTTTGGTTTGGAGTACATCGAGATTCGAGAGACGGAGTCACCTAGTGCAG	19900 fluorescence intensity (a.u.)
CCATCTGTCATATTTGTCATCGTTGACTTTTTTAAATATACGGAGTCACCTAGTGCAG	13600 fluorescence intensity (a.u.)
CTCGGGAGAGGGGAGGCGTAGATTCTTCTGTTGCTTCAGTCGGAGTCACCTAGTGCAG	10300 fluorescence intensity (a.u.)
GAGGTGGTGGAGCGAGGTGGAAGAGGGCGCGGGTGGCGGGCGGAGTCACCTAGTGCAG	9480 fluorescence intensity (a.u.)
CACACCTAGGCCGCCTTTTTCAACCGGGGAGCACACCTTTCGGAGTCACCTAGTGCAG	10400 fluorescence intensity (a.u.)
ATGTTTGACACCGTTGACTTTTTAGTACGTGTTTGACCATCGGAGTCACCTAGTGCAG	28200 fluorescence intensity (a.u.)
AAAATTTTTCTATTCAATTCTTTTCGTTTTTGGACCTCTCCGGAGTCACCTAGTGCAG	8660 fluorescence intensity (a.u.)
CAAATTCTAGACTTTTTGGTGGGTTGCGTGCGAGGGGTGGCGGAGTCACCTAGTGCAG	10500 fluorescence intensity (a.u.)
TCCCTAAATATTTGACGCCGTTGACTTTTTTAAACATGTTCGGAGTCACCTAGTGCAG	26400 fluorescence intensity (a.u.)
GGGATTTGGTGGCTGCTCGCCTCTCGCGTTTCTTTTGCTGCGGAGTCACCTAGTGCAG	10200 fluorescence intensity (a.u.)
ATCTGATTTTTATTTTCAGCATATGCATCGTTTTCATGTTCGGAGTCACCTAGTGCAG	10200 fluorescence intensity (a.u.)
GTATAACGCCGTTGACTTTTTAACCAATGTTTGACCATTCCGGAGTCACCTAGTGCAG	40400 fluorescence intensity (a.u.)
TTTCTCACTGTTATATTGTCTAATATCATCTTTCTCTTTTCGGAGTCACCTAGTGCAG	9880 fluorescence intensity (a.u.)
TATATATATATATATATATATATATATATATATAAGCGTCCGGAGTCACCTAGTGCAG	11300 fluorescence intensity (a.u.)
ACTCCCTCCTTCCCTAAATGTTTGACACCGTTGACTTTTTCGGAGTCACCTAGTGCAG	19600 fluorescence intensity (a.u.)
TACCCACACCGATCTGCCGCTGCCCAGTTCCACCTACTTTCGGAGTCACCTAGTGCAG	16800 fluorescence intensity (a.u.)
CCTCGACCGTCCCCAACCGACGACCCCGTGGTCACGCTCCCGGAGTCACCTAGTGCAG	10900 fluorescence intensity (a.u.)
AATTCCCAAAATATACAGTTTTTGTTATTCAGATGTTTACCGGAGTCACCTAGTGCAG	8130 fluorescence intensity (a.u.)
TGGTTTTGGCAGCTGCTGTGTGCACTTGTGGGTTTTTTCTCGGAGTCACCTAGTGCAG	8960 fluorescence intensity (a.u.)
CATGCCAGGTGTTGGGCCTCATCGTCGGCCGCTTAGTATCCGGAGTCACCTAGTGCAG	8380 fluorescence intensity (a.u.)
GTATAGGGGAGAGGGTGGGCGGGTGATCACTGGGTGGGTGCGGAGTCACCTAGTGCAG	12200 fluorescence intensity (a.u.)
